Measurements: PubChem BioAssay (NCI)
This is part of a sample that, as a whole, favours compounds with a hit. Of some 83,000 tested, about 20% had one in any assay.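 Results are percent growth after 48 hours of single-concentration exposure. 100 means growth as in untreated cells, lower positive values show inhibition; negative values down to -100 show cell death.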 Active and inactive are the calls of the source. The calls were made as follows: active = growth percent below 10; inactive = the rest.

The compounds below were run on SK-MEL-2 melanoma (assay: NCI-60 one-dose screen, 48 h (100 = growth as untreated, 0 = no growth, -100 = all killed)). Conditions: 10 µM unless noted.

SMILES	growth
COc1ccc2c(c1)CC[C@@H]1[C@@H]2CC[C@]2(C)[C@@H](O)C(=O)C[C@@H]12	107% (inactive)
C[C@@H]1CN(c2nc3c(cc2F)c(=O)c(C(=O)O)cn3C(C)(C)C)C[C@H](C)N1	97.1% (inactive)
NS(=O)(=O)c1ccc(-n2ncc3c(NC4CCCCC4)ncnc32)cc1	103% (inactive)
CCOC(=O)C1=CCC(n2cc(C)c(=O)[nH]c2=O)O1 (stereo not drawn)	105% (inactive)
O=CNc1ccc2c(c1)Cc1cc([N+](=O)[O-])ccc1-2	19.2% (inactive)
CC(=O)[C@H]1CC[C@H]2[C@@H]3C[C@H](C)C4=CC(=O)CC[C@]4(C)[C@H]3C(=O)C[C@]12C	98.9% (inactive)
Cc1ccc2nc(SCC(=O)Nc3ccc(-c4nc5ccccc5s4)c(Cl)c3)[nH]c2c1	105% (inactive)
Cc1ccc(C(=O)Cc2ccccc2)c(O)c1	101% (inactive)
ICCC(c1ccccc1)(c1ccccc1)c1ccccc1	48.7% (inactive)
c1ccc(CN=C(NCc2ccccc2)NCc2ccccc2)cc1	60.5% (inactive)
Oc1ccc(/C=N/Nc2nc3ccccc3s2)c(O)c1	24% (inactive)
O=C(CC(C(=O)c1ccccc1)N1CCN(Cc2ccccc2)CC1)c1ccccc1 (stereo not drawn)	104% (inactive)
CC(NC(N)=S)c1ccccc1 (stereo not drawn)	120% (inactive)
C[C@]12CCC(=O)C=C1CC[C@H]1[C@@H]3C[C@@H](O)[C@](O)(C(=O)CO)[C@@]3(C)C[C@H](O)[C@@]12F	109% (inactive)
O=C(Nc1ccc2c(c1)C(=O)c1ccccc1-2)c1ccccc1	82.4% (inactive)
COC(=O)C1=CCC(n2cnc3c(N)ncnc32)O1 (stereo not drawn)	94.5% (inactive)
CCN(Cc1cccc(S(=O)(=O)[O-])c1)c1ccc(C(=C2C=CC(=[N+](CC)Cc3cccc(S(=O)(=O)O)c3)C=C2)c2ccccc2S(=O)(=O)O)cc1	115% (inactive)
CC(NC(=O)Oc1cccc2ccccc12)c1ccccc1 (stereo not drawn)	107% (inactive)
OC(c1cc(-c2cccc(Cl)c2)nc2ccccc12)C1CCCCN1 (stereo not drawn)	-92% (active)
O=C(Nc1ccccc1OC(=O)c1ccccc1)c1ccccc1	83.1% (inactive)

SMILES	growth
Cc1ccccc1NC(=O)NC(CC(N)=O)c1ccc2c(c1)nc(-c1cccc(Oc3ccc(C(C)(C)C)cc3)c1)n2CCCN1CCCCC1C (stereo not drawn)	51.8% (inactive)
O=C(C(=O)c1cc(Br)ccc1O)c1cc(Br)ccc1O	28.4% (inactive)
Fc1ccccc1C1c2ccccc2-c2nccn21 (stereo not drawn)	99.5% (inactive)
COc1cc(/C=C\C(C)=N\Nc2ccccc2)ccc1O	92.5% (inactive)
COc1cc(/C=N/NC(=O)c2ccc(C(F)(F)F)nc2Nc2ccc(Cl)cc2C)ccc1O	18.8% (inactive)
O=Cc1ccccc1C(=O)O	109% (inactive)
COc1cc(NC(=O)NCc2ccco2)ccc1-c1ccc(NC(=O)NCc2ccco2)cc1OC	76.3% (inactive)
COc1cccc(/C=N/Nc2nc3ccccc3s2)c1OC	81% (inactive)
O=C(N/N=C/c1ccc(Cl)cc1Cl)c1ccccc1Nc1cccc(C(F)(F)F)c1	54.9% (inactive)
COc1ccc(NS(=O)(=O)N2CCCCC2)cc1	99.1% (inactive)
O=c1c2ccccc2c2nccn2c2cc(Cl)ccc12	81.5% (inactive)
COc1ccc(-c2ccc(O)c(C(=O)/C=C/c3cc(OC)c(OC)c(OC)c3)c2)cc1	84.4% (inactive)
Cn1cnc([N+](=O)[O-])c1Sc1nc(N)nc2nc[nH]c12	17.8% (inactive)
Cc1cc(=O)oc2cc(OCCn3c(C)nn(-c4ccc(Cl)cc4)c3=O)ccc12	3.55% (active)
O=C1C=CC(=O)N1c1ccccn1	109% (inactive)
CCN(CC)c1ccc(N=C2C=CC(=O)C=C2NC(C)=O)cc1	98.6% (inactive)
CC1CN(C2CCCCC2)C(=O)NC1=O (stereo not drawn)	100% (inactive)
COc1ccc2cc(C3=CC(=O)CCC3)ccc2c1	92.7% (inactive)
COc1ccc(Cl)cc1Nc1nc(C(F)(F)F)ccc1C(=O)N/N=C/c1c(Cl)cccc1Cl	28.3% (inactive)

The compounds below were run on EKVX NSCLC in the same assay as above. Conditions: 10 µM unless noted.

SMILES	growth
COc1ccc2c(c1)CC[C@@H]1[C@@H]2CC[C@]2(C)[C@@H](O)C(=O)C[C@@H]12	102% (inactive)
C[C@@H]1CN(c2nc3c(cc2F)c(=O)c(C(=O)O)cn3C(C)(C)C)C[C@H](C)N1	104% (inactive)
NS(=O)(=O)c1ccc(-n2ncc3c(NC4CCCCC4)ncnc32)cc1	102% (inactive)
CCOC(=O)C1=CCC(n2cc(C)c(=O)[nH]c2=O)O1 (stereo not drawn)	104% (inactive)
O=CNc1ccc2c(c1)Cc1cc([N+](=O)[O-])ccc1-2	36% (inactive)
CC(=O)[C@H]1CC[C@H]2[C@@H]3C[C@H](C)C4=CC(=O)CC[C@]4(C)[C@H]3C(=O)C[C@]12C	114% (inactive)
Cc1ccc2nc(SCC(=O)Nc3ccc(-c4nc5ccccc5s4)c(Cl)c3)[nH]c2c1	119% (inactive)
Cc1ccc(C(=O)Cc2ccccc2)c(O)c1	99.4% (inactive)
ICCC(c1ccccc1)(c1ccccc1)c1ccccc1	88.4% (inactive)
c1ccc(CN=C(NCc2ccccc2)NCc2ccccc2)cc1	28.2% (inactive)
Oc1ccc(/C=N/Nc2nc3ccccc3s2)c(O)c1	43.2% (inactive)
O=C(CC(C(=O)c1ccccc1)N1CCN(Cc2ccccc2)CC1)c1ccccc1 (stereo not drawn)	120% (inactive)
CC(NC(N)=S)c1ccccc1 (stereo not drawn)	103% (inactive)
C[C@]12CCC(=O)C=C1CC[C@H]1[C@@H]3C[C@@H](O)[C@](O)(C(=O)CO)[C@@]3(C)C[C@H](O)[C@@]12F	88.4% (inactive)
O=C(Nc1ccc2c(c1)C(=O)c1ccccc1-2)c1ccccc1	97.4% (inactive)
COC(=O)C1=CCC(n2cnc3c(N)ncnc32)O1 (stereo not drawn)	101% (inactive)
CCN(Cc1cccc(S(=O)(=O)[O-])c1)c1ccc(C(=C2C=CC(=[N+](CC)Cc3cccc(S(=O)(=O)O)c3)C=C2)c2ccccc2S(=O)(=O)O)cc1	94.1% (inactive)
CC(NC(=O)Oc1cccc2ccccc12)c1ccccc1 (stereo not drawn)	107% (inactive)
OC(c1cc(-c2cccc(Cl)c2)nc2ccccc12)C1CCCCN1 (stereo not drawn)	47.3% (inactive)
O=C(Nc1ccccc1OC(=O)c1ccccc1)c1ccccc1	110% (inactive)

SMILES	growth
Cc1ccccc1NC(=O)NC(CC(N)=O)c1ccc2c(c1)nc(-c1cccc(Oc3ccc(C(C)(C)C)cc3)c1)n2CCCN1CCCCC1C (stereo not drawn)	79.2% (inactive)
O=C(C(=O)c1cc(Br)ccc1O)c1cc(Br)ccc1O	88.2% (inactive)
Fc1ccccc1C1c2ccccc2-c2nccn21 (stereo not drawn)	96.1% (inactive)
COc1cc(/C=C\C(C)=N\Nc2ccccc2)ccc1O	94.1% (inactive)
COc1cc(/C=N/NC(=O)c2ccc(C(F)(F)F)nc2Nc2ccc(Cl)cc2C)ccc1O	38.4% (inactive)
O=Cc1ccccc1C(=O)O	94% (inactive)
COc1cc(NC(=O)NCc2ccco2)ccc1-c1ccc(NC(=O)NCc2ccco2)cc1OC	73% (inactive)
COc1cccc(/C=N/Nc2nc3ccccc3s2)c1OC	95.7% (inactive)
O=C(N/N=C/c1ccc(Cl)cc1Cl)c1ccccc1Nc1cccc(C(F)(F)F)c1	-27.9% (active)
COc1ccc(NS(=O)(=O)N2CCCCC2)cc1	115% (inactive)
O=c1c2ccccc2c2nccn2c2cc(Cl)ccc12	83.2% (inactive)
COc1ccc(-c2ccc(O)c(C(=O)/C=C/c3cc(OC)c(OC)c(OC)c3)c2)cc1	79.8% (inactive)
Cn1cnc([N+](=O)[O-])c1Sc1nc(N)nc2nc[nH]c12	27.9% (inactive)
Cc1cc(=O)oc2cc(OCCn3c(C)nn(-c4ccc(Cl)cc4)c3=O)ccc12	58.7% (inactive)
O=C1C=CC(=O)N1c1ccccn1	118% (inactive)
CCN(CC)c1ccc(N=C2C=CC(=O)C=C2NC(C)=O)cc1	106% (inactive)
CC1CN(C2CCCCC2)C(=O)NC1=O (stereo not drawn)	110% (inactive)
COc1ccc2cc(C3=CC(=O)CCC3)ccc2c1	99.1% (inactive)
COc1ccc(Cl)cc1Nc1nc(C(F)(F)F)ccc1C(=O)N/N=C/c1c(Cl)cccc1Cl	60.5% (inactive)
